Measurements from PubChem BioAssay (NCATS).
Inconclusive results are not listed. Activity calls are given as the source filed them. Calls come from the whole dose curve; as a rule, active = well fitted cell-killing curve with a large enough effect; inconclusive = small, poorly fitted or top-dose-only effect, or effect the other way; inactive = flat fitted curve, though single readings scatter.

Legend:
Experiment in all cases: Primary qHTS to identify gynecologic anti-cancer compounds using libraries of approved drugs and bioactive compounds (AID 1345084); note: nearly all actives have a fitted effect of over 55% in size
Conditions in all cases: Gynecologic cancer cell panel viability, ATPlite luminescence, 48 h; series mostly up to 57.5 µM
OV90 = tested on: OV90
Procedure, shortened: (§1)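 Luminescence from the ATPlite ATP-monitoring reagent indicates viable cell number; lower signal means cytotoxicity. Cells received compound 16 h after seeding and were exposed for 48 h across five concentrations.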

PA-1 = tested on: PA-1
Procedure, shortened: as §1

SKOV3 = tested on: SKOV3
Procedure, shortened: as §1

Tov-21-G = tested on: Tov-21-G
Procedure, shortened: as §1

Tov112D = tested on: Tov112D
Procedure, shortened: as §1
% is set by controls: 0 for no effect and ±100 for the full control effect.

COc1ccc(C(=O)OC2C3C=COC(OC4OC(CO)C(O)C(O)C4O)C3C3(CO)OC23)cc1OC (stereo not given)
inactive: Potency (OV90) | Potency (PA-1) | Potency (SKOV3) | Potency (Tov-21-G) | Potency (Tov112D)

CC(=O)O[C@@H]1C=C2[C@H](CC[C@@]3(C)[C@@]2(O)CC[C@H]2Cc4c([nH]c5ccccc45)[C@@]23C)O[C@@H]1C(C)(C)O
inactive: Potency (OV90) | Potency (PA-1) | Potency (SKOV3) | Potency (Tov-21-G) | Potency (Tov112D)

CN(C)CCC[C@]1(c2ccc(F)cc2)OCc2cc(C#N)ccc21
inactive: Potency (OV90) | Potency (PA-1) | Potency (SKOV3) | Potency (Tov-21-G) | Potency (Tov112D)

C=CCC1=C[C@]2(OC)[C@H](C)[C@@H](c3ccc(OC)c(OC)c3)O[C@]2(OC)CC1=O
inactive: Potency (OV90) | Potency (PA-1) | Potency (SKOV3) | Potency (Tov-21-G) | Potency (Tov112D)

C=CC(C)(CCC=C(C)C)O[C@@H]1O[C@H](CO)[C@@H](O)[C@H](O)[C@H]1O (stereo not given in full)
inactive: Potency (OV90) | Potency (PA-1) | Potency (SKOV3) | Potency (Tov-21-G) | Potency (Tov112D)

O=C(CCc1ccccc1)c1c(O)c([C@@H]2O[C@H](CO)[C@@H](O)[C@H](O)[C@H]2O)c(O)c([C@@H]2O[C@H](CO)[C@@H](O)[C@H](O)[C@H]2O)c1O
inactive: Potency (OV90) | Potency (PA-1) | Potency (SKOV3) | Potency (Tov-21-G) | Potency (Tov112D)

OC[C@@]1(O)CO[C@@H](OC[C@H]2O[C@@H](Oc3ccccc3)[C@H](O)[C@@H](O)[C@@H]2O)[C@@H]1O
inactive: Potency (OV90) | Potency (PA-1) | Potency (SKOV3) | Potency (Tov-21-G) | Potency (Tov112D)

CC(C)C(O)(CO)CCO[C@@H]1O[C@H](CO[C@H]2OC[C@](O)(CO)[C@H]2O)[C@@H](O)[C@H](O)[C@H]1O (stereo not given in full)
inactive: Potency (OV90) | Potency (PA-1) | Potency (SKOV3) | Potency (Tov-21-G) | Potency (Tov112D)

CC(C)(O)C(O)C(=O)OCc1ccc(O[C@@H]2O[C@H](CO)[C@@H](O)[C@H](O)[C@H]2O)cc1 (stereo not given in full)
inactive: Potency (OV90) | Potency (PA-1) | Potency (SKOV3) | Potency (Tov-21-G) | Potency (Tov112D)

COC(=O)C(CC1(O)c2ccccc2N2C(=O)C(C)(C)N(O)C21)n1cnc2ccccc2c1=O (stereo not given)
inactive: Potency (OV90) | Potency (PA-1) | Potency (SKOV3) | Potency (Tov-21-G) | Potency (Tov112D)

COc1cc(O)cc2c1C(=O)OC(C)C2 (stereo not given)
inactive: Potency (OV90) | Potency (PA-1) | Potency (SKOV3) | Potency (Tov-21-G) | Potency (Tov112D)

COc1cn(-c2ccc(-n3cccn3)cc2F)nc(-c2ccnn2-c2ccccc2)c1=O
inactive: Potency (OV90) | Potency (PA-1) | Potency (SKOV3) | Potency (Tov-21-G) | Potency (Tov112D)

Cc1ccc(Cl)cc1N(CC(=O)Nc1c(F)cccc1F)S(C)(=O)=O
inactive: Potency (OV90) | Potency (PA-1) | Potency (SKOV3) | Potency (Tov-21-G) | Potency (Tov112D)

CC(=O)OC12CC(C)C(OC(=O)c3ccccc3)C1/C=C(/C)C(OC(=O)c1ccccc1)CC(=O)C(C)(C)/C=C/C(C)C2=O (stereo not given)
inactive: Potency (OV90) | Potency (PA-1) | Potency (SKOV3) | Potency (Tov-21-G) | Potency (Tov112D)

CC1=C2C[C@H]3OC(=O)[C@H](O)[C@@]4(O)[C@@H](C)[C@@H](O)[C@H](O)C([C@@]2(C)[C@H](O)[C@@H](O)C1)[C@@]34C (stereo not given in full)
inactive: Potency (OV90) | Potency (PA-1) | Potency (SKOV3) | Potency (Tov-21-G) | Potency (Tov112D)

C/C=C1\[C@H](O[C@@H]2O[C@H](CO)[C@@H](O)[C@H](O)[C@H]2O)OC=C(C(=O)OCCc2ccc(O)cc2)[C@H]1CC(=O)OCCc1ccc(O)cc1
inactive: Potency (OV90) | Potency (PA-1) | Potency (SKOV3) | Potency (Tov-21-G) | Potency (Tov112D)

C[C@@H]1O[C@@H](O[C@H]2[C@H](OC(=O)[C@]34CCC(C)(C)C[C@H]3C3=CCC5[C@@]6(C)C[C@@H](O)[C@@H](O)[C@@](C)(CO)C6[C@H](O)C[C@@]5(C)[C@]3(C)CC4)OC[C@H](O)[C@@H]2O)[C@H](O)[C@H](O)[C@H]1O[C@@H]1OC[C@@H](O)[C@H](O[C@H]2O[C@H](C)[C@@H](O)[C@H](O)[C@@H]2O)[C@H]1O (stereo not given in full)
inactive: activity change, negative = cytotoxicity (OV90) 9.69% [at 11.6 µM] | activity change, negative = cytotoxicity (PA-1) 12.4% [at 11.6 µM] | activity change, negative = cytotoxicity (SKOV3) -1.53% [at 11.6 µM] | activity change, negative = cytotoxicity (Tov-21-G) 0.722% [at 11.6 µM] | activity change, negative = cytotoxicity (Tov112D) 3.92% [at 11.6 µM]

C=C(C(=O)O)C1CC(O)C2(C)CCCC(C)(O)C2C1 (stereo not given)
inactive: Potency (OV90) | Potency (PA-1) | Potency (SKOV3) | Potency (Tov-21-G) | Potency (Tov112D)

Nc1nc(COC(=O)c2ccc([N+](=O)[O-])cc2)nc(Nc2ccccc2)n1
inactive: Potency (OV90) | Potency (PA-1) | Potency (SKOV3) | Potency (Tov-21-G) | Potency (Tov112D)

CC(C)=CCc1cc(O[C@@H]2O[C@H](CO[C@@H]3OC[C@](O)(CO)[C@H]3O)[C@@H](O)[C@H](O)[C@H]2O)ccc1O
inactive: Potency (OV90) | Potency (PA-1) | Potency (SKOV3) | Potency (Tov-21-G) | Potency (Tov112D)

Cc1occc(=O)c1O[C@@H]1O[C@H](CO[C@@H]2OC[C@](O)(CO)[C@H]2O)[C@@H](O)[C@H](O)[C@H]1O
inactive: Potency (OV90) | Potency (PA-1) | Potency (SKOV3) | Potency (Tov-21-G) | Potency (Tov112D)
